# Vif-A3G inh = qHTS for Inhibitors of Vif-A3G Interactions: qHTS; HeLa A3G-eYFP + Vif (tagged APOBEC3G with the HIV-1 protein that degrades it), YFP fluorescence, overnight; Potency, µM (highest dose often 46.1 µM), inactives show at the highest dose activity, negative = active, most hits filed as inhibitors; 410,000 tested, 0.076% active; AID 602310, 2012; also: % is scaled to controls: 0 for no effect and ±100 for the full control effect; nearly all actives have a fitted effect of over 60% in size
# Target sequence (Q9HC16 whole entry, looked up): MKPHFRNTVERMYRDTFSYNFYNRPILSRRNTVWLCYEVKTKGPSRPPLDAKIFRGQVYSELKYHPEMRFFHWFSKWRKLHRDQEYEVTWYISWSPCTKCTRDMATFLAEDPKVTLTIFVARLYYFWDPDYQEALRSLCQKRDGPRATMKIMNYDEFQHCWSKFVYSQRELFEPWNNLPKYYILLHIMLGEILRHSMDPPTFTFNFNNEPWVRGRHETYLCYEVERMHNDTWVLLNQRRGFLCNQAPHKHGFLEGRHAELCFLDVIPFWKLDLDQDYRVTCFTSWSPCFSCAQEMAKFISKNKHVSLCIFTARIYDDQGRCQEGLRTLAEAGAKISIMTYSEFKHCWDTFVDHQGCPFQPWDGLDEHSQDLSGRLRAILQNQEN
#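 HeLa cells stably expressing Vif and C-terminally eYFP-tagged A3G, seeded overnight at 37 deg C, then exposed to compound by pintool overnight at 37 deg C. Rise in yellow fluorescence (Ex 488/Em 500-530, Acumen) marks blocked Vif-driven A3G degradation.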
# Vif-A3F inh = qHTS for Inhibitors of Vif-A3F Interactions: qHTS | AID 602313, 2012 | HeLa A3F-eYFP + Vif (tagged APOBEC3F with the HIV-1 protein that degrades it), YFP fluorescence increase | Potency, µM (series often up to 46.1 µM), inactives show at the top dose activity, negative = active | 390,000 tested, 0.2% active; also: % of control where 0% means no effect; nearly all actives have a fitted effect of over 65% in size
#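 HeLa cells stably expressing A3F-eYFP plus Vif, plated and incubated overnight at 37 deg C, then exposed to compounds overnight at 37 deg C. Blocked degradation read as raised yellow fluorescence (Ex 488/Em 500-530).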
# Epigenetic reg = Quantitative High-Throughput Screen for Regulators of Epigenetic Control | murine LDR cells, GFP reporter derepression, 30 h | Potency, µM (highest dose often 53.9 µM), for the others: top-dose GFP activation, actives largely listed as activators | 280,000 tested, 0.2% active; also: % of control where 0% means no effect; nearly all actives have a fitted effect of over 60% in size
#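 Murine LDR cells carrying a silenced, genomically integrated CMV-driven GFP reporter were exposed to compound for 30 hours at 37 C. After PBS washes, GFP-positive cells (20–120 um objects) were counted by laser-scanning microplate cytometry.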
# Numbers without * were called inactive; i = inactive; ? = inconclusive; nt = no result shown. Most compounds without a hit are left out; they make up all but 0.34% or so of the library. Calls follow the shape of the dose curve; as a rule, active = well fitted curve in the direction sought with a large enough effect; inconclusive = small, poorly fitted or top-dose-only effect, or another doubt; inactive = no such curve, though single readings can be large; an effect the other way counts as inactive or inconclusive. Potency is read from the fitted curve at half-maximal effect.
SMILES,Vif-A3G inh,Vif-A3F inh,Epigenetic reg
CCOC(=O)N1CCN(Cc2ccc(O)c3ncccc23)CC1,-11%,10%,4µM*
CN(C)c1ccc(/C=C/c2ccnc3ccccc23)cc1O,11µM*,nt,nt
COc1ccccc1C(=O)Nc1ccc(-c2cc(C(F)(F)F)nn2-c2ccccc2)cc1,-14%,-2%,0%
C=C[C@@H]1CN2CC[C@@H]1C[C@@H]2[C@H](O)c1ccnc2ccc(OC)cc12,nt,nt,0%
COc1cc2c(NC3CCN(C)CC3)nc(N3CCN(C)CC3)nc2cc1OCCCN(C)C,0%,nt,nt
COc1cc2cc3c(N)c(C(=O)NCc4ccco4)sc3nc2cc1OC,-27%,13%,-7%
O=C1NC(=S)SC1=Cc1ccc2c(c1)OCO2,1%,10%,nt
CCN(CC)c1ccc2cc(-c3nnc(-c4ccccc4)o3)c(=O)oc2c1,?,i,3.2µM*
CCCC(=O)Oc1c(Sc2ccc(Cl)cc2)c(C)nn1-c1ccccc1,5%,-2%,-3%
Cc1ccc(CNC(=O)c2ccc(Cn3c(=O)c4ccccc4n(CC(=O)Nc4ccc(C)cc4)c3=O)cc2)cc1,-6%,-8%,2%
COc1ccc(NC(=O)C2CCCN(c3ncnc4c3nc3n4CCCCC3)C2)c(OC)c1 (centres undefined),2%,-8%,2%
Cc1cc(C)cc(NC(=O)/C=C/c2ccc([N+](=O)[O-])s2)c1,?,11µM*,8%
O=C(CSc1n[nH]c(-c2ccccn2)n1)Nc1ccc(F)cc1,5%,?,nt
CCCCCCCCCCCCC(=O)N1CCCC[C@H]1CNC(=O)[C@@H](N)CCCCN,nt,nt,1%
CC(C)(C)n1ncc2c(=O)n(Cc3ccccc3CS(=O)(=O)c3ccccc3)cnc21,0%,nt,nt
C=CCn1c(SCC(=O)N(C)C)nc2sc3c(c2c1=O)CCC3,4%,4%,nt
CCOC(=O)c1c(C)[nH]c(C)c1S(=O)(=O)N1CCCC(C(=O)NCc2cccc(C)c2)C1 (centres undefined),-3%,4%,1%
CCc1ccc(C2C(C#N)=C(N)SC(N)=C2C#N)cc1,?,?,7%
O=[N+]([O-])c1ccccc1/C=C/c1ccnc2ccccc12,-1%,nt,nt
COc1ccc(C)cc1NC(=O)Cc1c(C(=O)O)c(C)cn1C,1%,-617%,-1%
CCN1C(=O)/C(=C\N2CCN(C(=O)c3ccco3)CC2)SC1=S,0%,-13%,1%
COc1cccc(/C=N/NC(=O)c2cc3c(OC)c(OC)ccc3[nH]2)c1OC,4µM*,5%,-1%
Nc1c(C(=O)N/N=C/c2ccc(F)cc2)oc2nc(-c3ccccc3)cc(-c3ccco3)c12,?,?,4%
O=C(CN1C(=O)S/C(=C\c2cc(Cl)c(O)c(Cl)c2)C1=O)Nc1ccccc1,?,13µM*,nt
Cc1noc(C)c1CSc1nc2ccccc2c(=O)n1-c1ccccc1,3.5µM*,-1%,0%
SMILES,Vif-A3G inh,Vif-A3F inh,Epigenetic reg
Cc1ccc(/C=N/NC(=O)c2cc(C)oc2C)cc1,7.9µM*,14%,3%
Nc1c(C(=O)N/N=C/c2ccccc2Cl)oc2nc(-c3ccccc3)cc(-c3ccco3)c12,?,7.1µM*,13%
O=C1CC(c2ccccc2)Cc2[nH]c(=O)c(-c3nc(-c4ccc(Cl)cc4)cs3)cc21 (centres undefined),?,-12%,3%
Nc1c(C(=O)Nc2ccccc2Br)sc2nc(-c3cccs3)ccc12,-29%,?,8%
O=C1/C(=C\c2cccc(O)c2O)SC(=S)N1Cc1ccccc1,-12%,0%,nt
CCCCCCCCN1[C@@H](CC(=O)O)c2ccc(/C=C/C(=O)O)cc2S1(=O)=O,3%,nt,nt
Cc1cc(C)c2c(/C=C/c3ccc(N(C)C)cc3)ccnc2c1,-1%,nt,nt
COc1cc(CNC(=O)c2ccc3nc(Cc4ccccc4)oc3c2)cc(OC)c1OC,-1%,-7%,-2%
COc1ccc(-c2cn3nc(N4CCC(C(=O)Nc5cccc(OC)c5)CC4)sc3n2)cc1,4%,8%,-1%
CCCCCCCCCCCCOC(=O)N1CCN(/[N+]([O-])=N/Oc2ccc([N+](=O)[O-])cc2[N+](C)=O)CC1,5%,nt,nt
N#C/C(=C/c1ccc(Cl)cc1)c1nc(-c2ccc(Br)cc2)cs1,-5%,4%,0%
O=C1/C(=C/c2ccncc2)SC(=S)N1Cc1ccccc1,?,12%,16µM*
COc1ccc(N=Cc2ccccc2O)cc1,1%,2%,nt
O=C(CSc1cccc2cccnc12)N/N=C/c1ccc(F)cc1,-2%,10%,0%
O=C(CN1C(=O)S/C(=C\c2ccccn2)C1=O)Nc1ccccc1,2%,-5%,nt
C=C[C@H]1CN2CCC1C[C@@H]2C(O)c1ccnc2ccc(OC)cc12 (some centres undefined),-2%,nt,nt
C(=N\NC1=Nc2cccc3cccc1c23)/c1ccccn1,-1%,-8%,?
Cc1cccc(N(CC(=O)NCCSCc2cccc(Cl)c2)S(=O)(=O)c2ccccc2)c1C,2%,-3%,0%
COc1cc(C(=O)Nc2ccccc2-c2nc(-c3ccc(C)cc3)no2)cc(OC)c1OC,5%,1%,8%
COc1cc(/C=C2\COC/C(=C\c3ccc(O)c(OC)c3)C2=O)ccc1O,?,0%,1%
COc1cc(/C=C2\SC(=S)N(CCC(=O)Nc3ccccc3)C2=O)cc(OC)c1OC,?,?,-11%
O=C(Nc1ccc([N+](=O)[O-])cc1)C(Cc1ccccc1)N1C(=O)c2cccc3cccc(c23)C1=O (centres undefined),10µM*,?,1%
O=C(C[n+]1cccc(Br)c1)c1cc(Cl)ccc1Cl,-5%,nt,nt
COc1cc(OC)c(OC)cc1/C=C/c1nc2ccccc2o1,-3%,nt,nt
Cn1cc(/C=C/c2ccnc3ccccc23)c2ccccc21,10µM*,nt,nt
SMILES,Vif-A3G inh,Vif-A3F inh,Epigenetic reg
N#CCc1ccc(NC(=O)/C=C/c2ccc([N+](=O)[O-])o2)cc1,6.3µM*,2.5µM*,?
COc1ccc(-n2c(O)c(/C=N/NS(=O)(=O)c3ccc(C)cc3)c3ccccc3c2=O)cc1OC,?,5µM*,16%
C[n+]1ccc(/C=C/c2c[nH]c3ccc(F)cc23)cc1,8.9µM*,10µM*,nt
O=C(NCc1ccco1)c1cnc2ccccn2c1=O,2%,-6%,0%
COc1cccc(C(=O)Nc2c(C(=O)Nc3ccc(F)cc3)oc3ccccc23)c1OC,-6%,-7%,0%
C[C@H](NC(=O)[C@@H]1CSC2c3ccccc3C(=O)N21)C(=O)NC1CCCCC1 (some centres undefined),-3%,0%,nt
O=C1/C(=C/c2cccc(O)c2)SC(=S)N1CC1CCCO1 (centres undefined),-6%,6%,-6%
Cc1nc2ccccc2nc1N1CCCC1,-1%,-16%,0%
CCN(CC)c1ccc2cc(-c3nc4ccccc4n3C)c(=O)oc2c1,?,11µM*,7.1µM*
CC(C)(C)c1ccc(Cn2cnc3c(cnn3C(C)(C)C)c2=O)cc1,3%,nt,nt
Nc1ccccc1/C=C/c1ccnc2ccccc12,13µM*,nt,nt
Cc1ccc(NC(=O)c2sc3nc(-c4ccncc4)ccc3c2N)cc1,?,?,22µM*
Cc1cc(C(F)(F)F)c2c(N)c(C(=O)Nc3cc(C)on3)sc2n1,-16%,11µM*,?

# Assay outcomes (PubChem)
